In PubChem BioAssay (NCI):
About 83,000 compounds went through this panel and 20% of them were active in at least one assay; those are over-represented in the sample as a whole.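 Note: values are percent growth. 100 is the growth of untreated cells, values between 100 and 0 indicate rising inhibition; between -100 and 0 indicates cell death.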 A number with no mark means an inactive call. Calls of active or inactive are those of the source. How the source made its calls: active means growth percent below 10; inactive means the rest.

test system: SF-539 CNS; assay: NCI-60 one-dose screen, 48 h (100 = growth as untreated, 0 = no growth, -100 = all killed); settings: 10 µM unless noted

| SMILES | growth |
| --- | --- |
| O=C1Nc2ccc3c(c2/C1=C\c1cc2c(cc1Br)OCO2)OCO3 | -36% (active) |
| Cc1ccc(N2CCN(C(C)C(N)=O)CC2)cc1 (stereo not given) | 110% |
| COc1cc(NC(N)=NCCC(C)(C)Oc2ccc(C(F)(F)F)cc2)ncc1C#N | 11.7% |
| CCc1ccc(-c2ccc(=O)n(-c3ccc(S(N)(=O)=O)cc3)n2)cc1 | 43.6% |
| CC[N+](CC)=c1cc2oc3cc(N(C)C)ccc3nc-2cc1C | 22.2% |
| COc1cccc(-c2nc3sccn3c2-c2ccnc(NCCCNS(=O)(=O)c3ccc(F)cc3)c2)c1 | 67.2% |
| N[C@H]1CN(C(=O)c2cc3cc(Br)c(F)c(F)c3[nH]2)C[C@@H]1O | 96% |
| O=C(N/N=C/C=C\c1ccccc1)C(=O)N/N=C/C=C/c1ccccc1 | 114% |
| O=C(O)COc1ccc(-c2cssc2=S)cc1 | 96.3% |
| CCOC(=O)c1c(NS(=O)(=O)c2ccc(C)cc2)sc2c1CCC1(C2)OCCO1 | 93.7% |
| Cc1nc2ncccc2nc1Nc1ccc(S(=O)(=O)Nc2ccccn2)cc1 | 97.5% |
| Fc1ccc(Nc2ncnc3ccc(-c4cnc5[nH]ccc5c4)cc23)cc1Cl | -73.2% (active) |
| COc1ccc(C2C(C#N)=C(N)Oc3c2ccc2ccccc32)cc1 (stereo not given) | 25.6% |
| COc1ccc(C(=O)N2NC(=O)/C(=C/c3cn(-c4ccccc4)nc3-c3ccccc3)N=C2c2ccccc2)cc1 | 115% |
| C=C1C(=O)O[C@H]2[C@H]1CC/C(Cn1cc(CNC(=O)Cc3cn(C(=O)c4ccc(Cl)cc4)c4ccc(OC)cc34)nn1)=C\CC[C@@]1(C)O[C@@H]21 | -83.7% (active) |
| CCCCC(CC)OC(=O)C(Br)CC (stereo not given) | 98.7% |
| O=C1/C(=C/c2ccccc2)Oc2ccc(O)c(I)c21 | 87.7% |
| COC(=O)c1cc2cc(-c3ccc(OC)cc3)cnc2[nH]1 | -27.2% (active) |
| c1coc(CNc2ccnc(Nc3ccc(OCCN4CCCCC4)cc3)n2)c1 | 76.4% |
| COc1ccc2[nH]c(C(=O)OCc3ccc4c(Cl)cc(Cl)c(O)c4n3)cc2c1 | -96.4% (active) |
| CCOC(=O)C1CCNC(=O)C1=O (stereo not given) | 112% |
| O=C(O)C1CCCCN1c1nc(Cl)nc(Cl)n1 (stereo not given) | 92.6% |
| C=C1CCC2C(C)(CO)C(O)CCC2(C)C1CC(NCc1ccccc1)C1=CCOC1=O (stereo not given) | 101% |
| CCCCCCCCCCCC(=O)NCCC[N+](C)(C)CC(=O)[O-] | 94.3% |
| CN(CCCCCl)P(=O)(OCc1ccc([N+](=O)[O-])o1)C(F)(F)C[C@H](NC(=O)CNC(=O)c1ccc(N=[N+]=[N-])cc1)C(=O)NCCc1ccc(O)cc1 (stereo not given in full) | 104% |
| NC(N)=Nc1nc2ccccc2o1 | 96.2% |

test system: UACC-257 melanoma; assay: as above; settings: 10 µM unless noted

| SMILES | growth |
| --- | --- |
| CN(C[C@H]1Cc2c(cccc2N2CCN(c3ncccn3)CC2)CN1)[C@H]1CCCc2cccnc21 | 55.1% |
| COc1ccc(-c2cnoc2-c2ccc(OC)cc2O)cc1 | 56.7% |
| COc1ccc(/C=N\NC(=O)CN2CCN(c3cc4c(cc3F)c(=O)c(C(=O)N/N=C/c3ccc(OC)c(OC)c3)cn4C3CC3)CC2)cc1OC | 11.4% |
| C1=Cc2ccccc2N(c2nnc(-c3ccccc3)o2)c2ccccc21 | 111% |
| COc1ccc(-c2nc3sc(-c4cc(OC)c(OC)c(OC)c4)nn3c2/C=C2/C(=O)Nc3ccc(F)cc32)cc1 | -25% (active) |
| O=C(Oc1ccccc1[N+](=O)[O-])C1CCCN1C(=O)OCc1ccccc1 (stereo not given) | 94.2% |
| CC(C)(C)OC(=O)NC(CSCc1ccccc1)C(=O)ON1C(=O)CCC1=O (stereo not given) | 99.8% |
| O=S(=O)(NCCCNc1nccc(-n2ccc3cccnc32)n1)c1ccc(Br)cc1 | 118% |
| COc1ccc(/C=C2\Oc3cc(OCCCN4CCCC4)ccc3C2=O)cc1 | 101% |
| Cc1csc(NC(c2ccc(Br)cc2)c2c(C)nc3ccccn23)n1 (stereo not given) | 76.1% |
| Cn1c(=O)cc(NC(=O)CN2CCN(c3cc4c(cc3F)c(=O)c(C(=O)O)cn4C3CC3)CC2)[nH]c1=O | 100% |
| CC(C)(C)n1cc(-c2ccnc(NCCNS(=O)(=O)c3ccc(F)cc3)c2)c(-c2cccc(O)c2)n1 | 64.9% |
| CC(C)(C)n1cc(-c2ccnc(NCCNS(=O)(=O)c3ccc(Cl)cc3)c2)c(-c2cccc(O)c2)n1 | 64.8% |
| O=C1Nc2ccc3c(c2/C1=C\c1cc2c(cc1Br)OCO2)OCO3 | 58.3% |
| Cc1ccc(N2CCN(C(C)C(N)=O)CC2)cc1 (stereo not given) | 127% |
| COc1cc(NC(N)=NCCC(C)(C)Oc2ccc(C(F)(F)F)cc2)ncc1C#N | -46.2% (active) |
| CCc1ccc(-c2ccc(=O)n(-c3ccc(S(N)(=O)=O)cc3)n2)cc1 | 22.3% |
| CC[N+](CC)=c1cc2oc3cc(N(C)C)ccc3nc-2cc1C | -28% (active) |
| COc1cccc(-c2nc3sccn3c2-c2ccnc(NCCCNS(=O)(=O)c3ccc(F)cc3)c2)c1 | 35.6% |
| N[C@H]1CN(C(=O)c2cc3cc(Br)c(F)c(F)c3[nH]2)C[C@@H]1O | -76.6% (active) |

| SMILES | growth |
| --- | --- |
| O=C(N/N=C/C=C\c1ccccc1)C(=O)N/N=C/C=C/c1ccccc1 | 106% |
| O=C(O)COc1ccc(-c2cssc2=S)cc1 | 94.5% |
| CCOC(=O)c1c(NS(=O)(=O)c2ccc(C)cc2)sc2c1CCC1(C2)OCCO1 | 96.2% |
| Cc1nc2ncccc2nc1Nc1ccc(S(=O)(=O)Nc2ccccn2)cc1 | 107% |
| Fc1ccc(Nc2ncnc3ccc(-c4cnc5[nH]ccc5c4)cc23)cc1Cl | 39.2% |
| COc1ccc(C2C(C#N)=C(N)Oc3c2ccc2ccccc32)cc1 (stereo not given) | 75.1% |
| COc1ccc(C(=O)N2NC(=O)/C(=C/c3cn(-c4ccccc4)nc3-c3ccccc3)N=C2c2ccccc2)cc1 | 95% |
| C=C1C(=O)O[C@H]2[C@H]1CC/C(Cn1cc(CNC(=O)Cc3cn(C(=O)c4ccc(Cl)cc4)c4ccc(OC)cc34)nn1)=C\CC[C@@]1(C)O[C@@H]21 | 10.4% |
| CCCCC(CC)OC(=O)C(Br)CC (stereo not given) | 104% |
| O=C1/C(=C/c2ccccc2)Oc2ccc(O)c(I)c21 | 96.6% |
| COC(=O)c1cc2cc(-c3ccc(OC)cc3)cnc2[nH]1 | 51.3% |
| c1coc(CNc2ccnc(Nc3ccc(OCCN4CCCCC4)cc3)n2)c1 | 87.3% |
| COc1ccc2[nH]c(C(=O)OCc3ccc4c(Cl)cc(Cl)c(O)c4n3)cc2c1 | -77.3% (active) |
| CCOC(=O)C1CCNC(=O)C1=O (stereo not given) | 126% |
| O=C(O)C1CCCCN1c1nc(Cl)nc(Cl)n1 (stereo not given) | 100% |
| C=C1CCC2C(C)(CO)C(O)CCC2(C)C1CC(NCc1ccccc1)C1=CCOC1=O (stereo not given) | 102% |
| CCCCCCCCCCCC(=O)NCCC[N+](C)(C)CC(=O)[O-] | 98.3% |
| CN(CCCCCl)P(=O)(OCc1ccc([N+](=O)[O-])o1)C(F)(F)C[C@H](NC(=O)CNC(=O)c1ccc(N=[N+]=[N-])cc1)C(=O)NCCc1ccc(O)cc1 (stereo not given in full) | 104% |
| NC(N)=Nc1nc2ccccc2o1 | 121% |
